# Source: PubChem BioAssay (National Center for Advancing Translational Sciences (NCATS))
# Most compounds without a hit are left out; they make up all but 15% or so of the library.
# HCMV inh = blocks human cytomegalovirus replication; HFF cells, HCMV-luciferase reporter, 72 h; active compounds read low; activity change, negative = inhibition, % at 57.5 µM; actives 4.5% (n = 410,000); AID 1259415; in the data active means activity change below about -60%; inconclusive means no clear call, values can overlap the other calls; inactive means above about -39%; further: on the % scale 0 is the no-effect control and ±100 the full control effect
#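 Human foreskin fibroblasts infected with luciferase-reporter HCMV at MOI 1 PFU/cell, compounds at two doses. Luciferase measured 72 h post infection; normalized to buffer-only basal and Salinomycin (10uM) controls.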
# HCV inh = blocks hepatitis C virus; Huh7.5.1 HCVcc-Cre infection, luciferase reporter, 44 h; Potency, µM (titrated, usually from 41.8 µM), for the others: at the top dose activity change, negative = inhibition, actives largely listed as inhibitors; actives 3.4% (n = 340,000); AID 651820; further: potency means the concentration at half of the fitted maximal effect; on the % scale 0 is the no-effect control and ±100 the full control effect
#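 Reporter virus HCVcc-Cre (~0.5 moi) infects cells exposed to compound; seeding density 1,000 cells/well with 4 h settling beforehand. Luminescence, 15 sec read, taken 44 h post-infection following a 15 min RT substrate incubation.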
# Pf growth 96h = P. falciparum growth inhibition at 96 hour, primary screen for plastid delayed-death inhibitors | P. falciparum luciferase reporter growth, 96 h | Potency, µM (highest dose often 28.7 µM), for the others: top-dose activity change, negative = inhibition, hits mostly inhibitors | actives 6.9% (n = 320,000); further: potency means the concentration at half of the fitted maximal effect; on the % scale 0 is the no-effect control and ±100 the full control effect
#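 Plates of compound plus infected erythrocytes (2% hematocrit, 0.05% parasitemia final) incubate 96 hours, 37 C, 5% CO2. Detection reagent added; reduced luminescence from the parasites' luciferase reporter flags inhibition.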
# Pf growth 48h = inhibits P. falciparum growth in the first generation, 48 h | actives 5.9% (n = 310,000) | AID 504832 | Potency, µM (top dose mostly 28.7 µM), for inactives: at the top dose activity change, negative = inhibition, actives largely listed as inhibitors | P. falciparum luciferase growth in erythrocytes, 48 h; further: potency means the concentration at half of the fitted maximal effect; on the % scale 0 is the no-effect control and ±100 the full control effect
#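 Cell-based growth assay: transgenic P. falciparum expressing firefly luciferase, cultured in red cells within RPMI 1640 containing 0.5% w/v Albumax, 24 mM bicarbonate and gentamycin. A drop in luciferase activity indicates inhibition.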
# SARS PLpro yeast = blocks SARS-CoV papain-like protease in a yeast assay | S. cerevisiae expressing SARS-CoV PLpro, growth rescue | Potency, µM (top dose mostly 32.9 µM), for the others: at the highest dose activity, positive = growth rescue, hits mostly activators | actives 0.19% (n = 330,000); calls by dose curve; further: potency means the concentration at half of the fitted maximal effect; 0% is about no effect; nearly all actives have a fitted effect of over 55% in size
# Sm TGR inh = S. mansoni TGR enzyme inhibition. Q962Y6. purified TGR, DTNB reduction, TNB absorbance 405 nm. Potency, µM (top dose mostly 114 µM), for inactives: at the top dose activity change, negative = inhibition, actives largely listed as inhibitors. actives 3% (n = 360,000); further: potency means the concentration at half of the fitted maximal effect; on the % scale 0 is the no-effect control and ±100 the full control effect; nearly all actives have a fitted effect of over 60% in size
#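 First, TGR (20 nM dispensed) and NADPH were mixed with compound. Second, a 15 min room-temperature incubation followed. Third, further NADPH and then DTNB were added to start the reaction. Finally, TNB absorbance was monitored kinetically.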
# * hit, by the source's call; ? = inconclusive; · = no result shown; [ ] = another dose, or the depositor's remark. Unless noted, the call rests on the fitted dose curve; in most records, active means well fitted curve in the direction sought with a large enough effect; inconclusive means small, poorly fitted or top-dose-only effect, or another doubt; inactive means no such curve, though single readings can be large; an effect the other way counts as inactive or inconclusive.
SMILES,HCMV inh,HCV inh,Pf growth 96h,Pf growth 48h,SARS PLpro yeast,Sm TGR inh
COc1cccc(C(=O)COc2ccc(NC(=O)c3cccs3)cc2)c1,-33,-17%,?,12µM*,2%,-6%
COc1cccc(Cn2cnc3c(NS(=O)(=O)c4cccc(Cl)c4Cl)c(C)c(C)cc32)c1,-24,13µM*,?,?,2%,-7%
CC(=O)Nc1ccc(S(=O)(=O)NC2(C(F)(F)F)NC(=O)N(c3ccc(C)cc3)C2=O)cc1 (configuration not stated),-10,36%,9.3µM*,9%,-7%,-20%
CCOc1cc(/C=N/NC(=O)COc2ccc(Cl)cc2)ccc1OS(=O)(=O)c1ccccc1,33,5µM*,?,·,22%,10%
Cc1ccc(CNC(=O)CCc2cn(C)c3ccccc23)cc1,?,-19%,13µM*,17%,-3%,-1%
Cc1ccc2cc3c(N)c(C(=O)N4CCOCC4)sc3nc2c1,119,8%,0%,128%,1%,-26%
CCOC(=O)C1=C(CN2CCN(c3ccc(Cl)cc3)CC2)NC(=O)NC1c1ccc(F)cc1 (configuration not stated),-36,·,·,·,·,-7%
CCCCCc1c(C)[nH]c2nc3ccccc3n2c1=O,-35,-8%,?,-29%,-10%,54%
CNC(C)C(=O)NC(C(=O)NC(C)C(=O)Nc1cccc2ccccc12)C(C)C (configuration not stated),27,·,·,·,·,·
CCCCOc1cccc(C(=O)Nc2ccc(NC(=O)c3cccs3)cc2)c1,-89*,?,4.7µM*,0%,1%,13%
O=C(CCc1ccc(S(=O)(=O)N2CCOCC2)cc1)N1CCN(Cc2ccc3c(c2)OCO3)CC1,-29,?,3.3µM*,·,-7%,-23%
NC1(C(=O)O)CCCc2ccc(N(CCCl)CCCl)cc21 (configuration not stated),-63*,?,·,·,·,·
O=c1cc(CCl)nc2sc3ccccc3n12,?,7%,-11%,5%,-8%,40µM*
O=C(Nc1ccccc1N1CCCC1)c1cccc(Cl)c1Cl,0,-10%,0%,-16%,0%,-11%[57.1 µM]
CC1=NN(C(N)=S)C(=O)C1N=Nc1cccc(Cl)c1C (configuration not stated),34,13%,?,?,3%,-20%
Cc1cccc(N2CCN(CC(O)COc3ccc4ccccc4c3)CC2)c1 (configuration not stated),11,6%,·,·,·,·
CC1=CC2C(C(O)CC3(C)C2CC(C)C32OCOC23COCO3)C2(C)C/C(=C\O)C(=O)C=C12 (configuration not stated),-99*,?,·,·,·,·
Cc1cc(OCC(=O)Nc2ccccc2N2CCCC2)ccc1C(C)C,?,?,?,?,-8%,-4%
O=C(COc1ccccc1)Nc1cccc(-c2nc3cc4ccccc4cc3[nH]2)c1,-12,7.1µM*,14%,117%,-30%,11%
O=C(O)C1C2CC(C(Br)C2Br)C1C(=O)O (configuration not stated),-30,11%,·,·,·,·
O=C(COc1ccccc1C(=O)c1cnn(-c2ccccc2)c1)Nc1ccc2ccccc2c1,-4,13µM*,-10%,35%,-3%,-14%
Cc1cc(C)nc(N2Cc3ccccc3C2=N)n1,?,0%,?,15µM*,2%,11%
CCOc1ccccc1CNC(=O)c1ccc(NC(=O)C2=CSCCO2)cc1,-28,-28%,?,-20%,1%,1%
CCOC(=O)c1cc(NC(=O)N(CC)C2CCCCC2)c(C)nc1C,-18,4%,-1%[5.75 µM],1%,14µM*,4%
Cc1ccc(C(=O)CC(=O)c2ccccc2)cc1,61,4%,3.7µM*,45%,?,-9%
SMILES,HCMV inh,HCV inh,Pf growth 96h,Pf growth 48h,SARS PLpro yeast,Sm TGR inh
COC(=O)C1=C(C)NC(=O)NC1c1ccc(-c2ccc(Cl)cc2)o1 (configuration not stated),?,8.9µM*,?,-15%,1%,14µM*
Cc1ccc(/C=C/C(O)=C2/C(=O)N(C)C3(C)CC2c2ccccc2O3)cc1 (configuration not stated),-98*,?,12%,12µM*,-22%,-5%
Cc1nnc(SCc2cc(=O)oc3cc(O)ccc23)n1Cc1ccccc1,9,0%,2.1µM*,?,14%,-7%
C=C(C)Cn1c(=O)n(CC2CS2)c2ccccc21 (configuration not stated),?,4%,?,-12%,-5%,-23%
COc1ccc(CNC(C)C(=O)Nc2ccc3ccccc3c2)cc1OC (configuration not stated),-5,-10%,-8%,-19%,-2%,-3%
Cc1ccccc1OCC(=O)Nc1ccccc1N1CCCCC1,8,?,10µM*,?,-17%,-10%
O=C(O)c1ccc(-c2sc(Nc3ccccc3)n[n+]2-c2ccc(F)cc2)cc1,·,19%,30%,21%,-2%,-25%
O=C(CSc1nc2cc(S(=O)(=O)N3CCOCC3)ccc2o1)Nc1c(F)cccc1F,34,-2%,-5%,-18%,-2%,-11%
c1cc2n(c1)-c1c(ccc3c1OCO3)CNC2c1ccc2c(c1)OCO2 (configuration not stated),-8,?,-22%,?,-4%,-8%
O=C(NCc1ccccc1)/C(=C/c1ccccc1)NC(=O)c1ccco1,9,3%,?,14%,-3%,-15%
O=C(CSc1ccc(S(=O)(=O)N2CCOCC2)cn1)Nc1ccc(F)c(F)c1,0,6.3µM*,?,-18%,-4%,2%
Cc1ccc(C)c(Cn2nc(-c3ccccc3)ccc2=O)c1,-26,32µM*,5%,-17%,-2%,?
c1csc(-c2nc(NCC3CCCO3)c3ccccc3n2)c1 (configuration not stated),-22,?,?,-10%,-11%,4%
c1csc(CNc2nc(-c3cccs3)nc3ccccc23)c1,-61*,?,?,-26%,-20%,0%
CCCCNC(=O)N(O)C1N(/N=C/c2ccccc2F)C(=S)SC1(C)C (configuration not stated),25,?,?,-1%[0.00184 µM],0%,-19%
CS(=O)(=O)N1CCC(C(=O)Nc2cc(Cl)ccc2Cl)CC1,-27,5%,-24%,-82%,0%,0%[57.1 µM]
COC(=O)C1=C(c2ccc(S(C)(=O)=O)cc2)C[C@@H]2CC[C@H]1N2C(=O)NCc1ccccc1,-15,8%,·,·,·,·
